# According to PubChem BioAssay AID1794844 (National Center for Advancing Translational Sciences (NCATS), 2023):
# Out of some 2,800 compounds screened, fewer than 10 were called active. About 7% were inconclusive and are not listed. Calls come from the whole dose curve; as a rule, active = well fitted inhibition curve with a large enough effect; inconclusive = small, poorly fitted or top-dose-only effect; inactive = no such curve, though single readings can be large or run the other way. The list is a sample of the results. A call without a number means that no potency is given here.
# Target: Metallo-beta-lactamase type 2 (Klebsiella pneumoniae) (UniProt C7C422)
# Sequence (C7C422 whole entry, looked up): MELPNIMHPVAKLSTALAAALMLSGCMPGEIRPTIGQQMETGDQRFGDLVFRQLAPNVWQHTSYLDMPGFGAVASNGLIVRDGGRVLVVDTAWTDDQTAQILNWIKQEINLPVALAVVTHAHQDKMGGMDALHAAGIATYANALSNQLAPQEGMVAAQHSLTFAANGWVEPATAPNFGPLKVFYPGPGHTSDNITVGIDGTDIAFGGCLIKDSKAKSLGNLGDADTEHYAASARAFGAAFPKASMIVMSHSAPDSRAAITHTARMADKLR
# Test: qHTS to identify inhibitors of the New Delhi Metallo-beta-lactamase (NDM): Nitrocefin screen against the machine-based learning selections.
# Conditions: NDM-1 enzyme, nitrocefin hydrolysis, absorbance 485 nm; series mostly up to 38.4 µM
# From the text: Assay Submitter (PI): James Inglese Ph.D., Patricia Dranchak Ph.D., Mahesh Aitha Ph.D. Assay Development and Screening Technology Laboratory (ADST) National Center for Advancing Translational Sciences (NCATS), Rockville, MD National Institute of Health (NIH), Bethesda, Maryland The metallo-beta-lactamases (MBL) are a main antibiotic resistance mechanism evolved by bacteria. There is an urgent clinical need for MBL inhibitors to mitigate this growing threat. To support a machine-based learning study, qHTS has been used to experimentally test inhibitors identified by prediction tools.
# PROTOCOL TABLE (as described by Inglese et al., 2007) SEQUENCE No. (e.g., 1, 2, 3, etc.); […] (e.g., enzyme, Incubation, Reagent, etc.); VALUE; DESCRIPTION Primary Screen 1; NDM-1; 4 uL of 3 nM enzyme [2 nM final] in 50 mM HEPES (pH 7.0), 1 uM […], 0.01% Tween20; Use BioRaptr to dispense into two sets of Aurora black, clear bottom high base 1536-well plates 2; Compounds; 23 nL; Use Pin Tool (Wako) to transfer DMSO control and library compounds in DMSO 3; Incubate; >30 min 4a; Reagent; 2 uL of 50 uM nitrocefin [16.7 uM final] to one set of assay plates 4b; Reagent; 2 uL of 150 uM meropenem [50 uM final] to second set of assay plates 5a; Incubate; 15 min 5b; Incubate; 30 min 6a; Detector; Absorbance at 485 nm (bandwidth = 5 nm, 25 flashes/well) on Tecan Infinity 6b; Detector; Absorbance at 300 nm (bandwidth = 5 nm, 25 flashes/well) on Tecan Infinity NOTES (numbers refer to sequence above) 1; Column 1 of each plate received assay buffer without enzyme and columns 2-48 received enzyme for a final assay concentration of 2 nM. 2; Control plate contained DMSO in columns 1, 2, 3, and 4. 3; Compound interaction with enzyme. 4; Nitrocefin and meropenem substrates were prepared in the same assay buffer as step 1 for a final assay concentration of 16.7 uM and 50 uM, respectively, and added to all wells across respective sets of assay plates. 5; Default reader settings were applied for absorbance read at 485 nm (nitrocefin) or 300 nm (meropenem), bandwidth = 5 nm, 25 flashes/well. References: Inglese J, Shamu CE, Guy RK. 2007. Reporting data from high-throughput screening of small-molecule libraries. Nat Chem Biol. doi:10.1038/nchembio0807-438 Yasgar A, Shinn P, Jadhav A, Auld D, Michael S, Zheng W, Austin CP, Inglese J, Simeonov A. 2008. Compound Management for Quantitative High-Throughput Screening. J Lab Autom 13:79 - 89. doi:10.1016/j.jala.2007.12.004
# Potency is the fitted concentration of half-maximal effect.
row,SMILES,Potency
1,CC(C)(C)CC(=O)N1CC[C@H]2CC(=O)N(Cc3cccnc3)CC[C@H]2C1,inactive
2,NCCc1cccc(CN2CCCC(COc3ccccc3F)C2)c1 (stereo unspecified),inactive
3,c1ccc(-c2nnc3ccc(NC4CCC4)nn23)nc1,inactive
4,CS(=O)(=O)N1CC(C(=O)Nc2ccc(N3CCOCC3)cc2)C2(CCCCC2)C1 (stereo unspecified),inactive
5,COCCOc1ncccc1-c1noc([C@@H]2CCCN2CC(C)(C)C)n1,inactive
6,CC1=C[C@@H](CNC(=O)c2ccc(F)cc2)[C@H](C(C)C)C[C@H]1CC(=O)N1CCN(C)CC1,inactive
7,CCCN(CC1CCOC1)C(=O)Nc1cccc(F)c1C (stereo unspecified),inactive
8,C[C@@H]1CN(C(=O)Cn2ccc(=O)[nH]c2=O)C[C@@]1(O)C1CCC1,inactive
9,CC(C)NC(=O)C[C@@H]1C[C@H]2O[C@H](CNCc3ccccc3Cl)[C@@H](O)[C@H]2O1,inactive
10,N[C@@H]1CCN(Cc2ccccc2OCc2ccc(Cl)cc2)C[C@H]1O,inactive
11,O=C(NCc1ccc2c(c1)OCO2)C1CCN(c2cn[nH]c(=O)c2)C1 (stereo unspecified),inactive
12,O=C(Cc1c[nH]c2ncc(-c3ccc(Cl)cc3)cc12)NCc1cccnc1,inactive
13,CCNC(=O)[C@@H]1C[C@H](NC(=O)c2ccccc2)CN1Cc1scnc1C,inactive
14,CN(C)C1CCN(c2nc(-c3ccncc3)nc3c2CNC3)C1 (stereo unspecified),inactive
15,COc1nc2c(cc1CNC(=O)C1CCOC1)C(=O)N(CCc1ccccn1)C2 (stereo unspecified),inactive
16,O=C(c1ccc2ncccc2c1)N1CCC2(CC1)Nc1ccccc1NC2=O,inactive
17,CC(C)C[C@@H]1N[C@H](C(=O)NCCOc2ccccc2)Cc2c[nH]c3cccc1c23,inactive
18,O=C(c1ccc(N2CC3CC(C2)[C@H]2CCCC(=O)N2C3)nc1)N1CCN(c2cccc(Cl)c2)CC1 (stereo partly specified),inactive
19,CC[C@H]1CN(C(=O)Nc2cccc(C(F)(F)F)c2)CC[C@H]1CC(=O)NC1CC1,inactive
20,COc1ccccc1-n1cc(C(=O)NC[C@@H]2C[C@H](F)CN2)cn1,inactive
21,Cc1oc(C(O)c2cccc(O)c2)nc1C(=O)Nc1ccc2[nH]c(=O)oc2c1 (stereo unspecified),inactive

row,SMILES,Potency
1,CCC(C)NC(=O)CC1Sc2ncccc2N(C)C1=O (stereo unspecified),inactive
2,COc1cccc(NC(=O)O[C@@H]2CC[C@]3(C)C(CC[C@@H](O)[C@H]3CC(=O)N3CCCC3)[C@]2(C)CO)c1 (stereo partly specified),inactive
3,Cc1ccc2c(C)c(C(=O)N3CC(OCc4ccccc4F)C3)oc2c1,inactive
4,O=C(O)CCCC(=O)N1CCN2C(=O)c3cc(-c4ccco4)ccc3NC(=O)[C@@H]2C1,inactive
5,O=[S+]([O-])(c1cccnc1)N1CCNc2cnc(Nc3ccc(-n4ccnc4)cc3)nc2C1,inactive
6,COc1ccc(-c2cc(N3CCCN(C(=O)c4cnccn4)CC3)n[nH]2)cc1,inactive
7,Cc1ccc(CN2CC[C@@H](CO)N(C)c3cccnc3C2)s1,inactive
8,CCc1noc([C@@H]2CC(F)(F)CN2C(=O)c2ccoc2C)n1,inactive
9,O=C(O)[C@]12CCCN[C@@H]1CCN(Cc1ccc(-c3ccccn3)cc1)C2,inactive
10,CS(=O)(=O)N1CCC(C2CCN(C(=O)Cc3cccc(F)c3)C2)CC1 (stereo unspecified),inactive
11,CC(C)=CC(=O)N1CC[C@H](NC(=O)Nc2ccc(F)cc2F)[C@H]1C(=O)N[C@@H](Cc1cccs1)C(N)=O,inactive
12,OCc1cccc(-c2ccc3ncc(Nc4cccc(F)c4)n3n2)c1,inactive
13,O=C(Nc1ccccc1)O[C@@H]1CO[C@H]2[C@@H]1OC[C@@H]2NC(=O)c1ccc(C(F)(F)F)cc1,inactive
14,COCCNC(=O)c1ccc2c(c1)N(C)C(CC(=O)Nc1ccc(N)nc1)CO2 (stereo unspecified),inactive
15,O=C(NCc1nc(-c2ccncc2)n[nH]1)[C@H]1CCC[C@H](O)C1,inactive
16,Cc1ccc(C2(O)CCN(C(=O)c3cnn4cc(CCO)cnc34)CC2)nc1,inactive
17,O=C1Cc2c(-c3cccc(O)c3)n[nH]c2CN1CC1CC1,inactive
18,CCCc1cc(C(=O)N[C@@H]2COCC[C@H]2Oc2ccc(C(=O)O)cc2)n[nH]1,inactive
19,Cc1cnn(Cc2cc(C(=O)N3CCCCCC3c3nnc(-c4ccccc4)o3)no2)c1 (stereo unspecified),inactive
20,COc1ccccc1CCC(=O)NCc1nnc2ccc(-c3ccc(C)cc3)nn12,inactive
21,c1csc(CN2Cc3[nH]cnc3C[C@H]2c2nc(-c3ccc4c(c3)OCO4)no2)c1,inactive

row,SMILES,Potency
1,CN1C[C@H](C(=O)NCc2ccccc2)C[C@H]1c1cccc(C(F)(F)F)c1,inactive
2,COc1ccc(-c2nnc3n2CCN(C(=O)C(C)(C)C)C3)cc1,inactive
3,O=C(c1cc(-c2ccc(O)cc2)n[nH]1)N1CCCC(CCc2ccc(F)cc2)C1 (stereo unspecified),inactive
4,Cc1cc(Cn2cc3c4c(cccc42)[C@H](CC(C)C)N[C@H](C(=O)N2CCN(C)CC2)C3)no1,inactive
5,CC(C)(O)C#Cc1ccc(C(=O)N2CCC(O)(c3ccccn3)CC2)cc1,inactive
6,O=C(NCc1cc2n(n1)CCN(C1CCCCC1)C2)c1cnn2ccccc12,inactive
7,Cc1cccc(CN2CCCC3(CCN(Cc4cccc(O)c4)C3)C2)c1 (stereo unspecified),inactive
8,O=C(C[C@@H]1CCNC[C@@H]1Cc1cc(CC2CCCCC2)on1)NC1CC1,inactive
9,Cc1cc(C(=O)N[C@@H]2CCC[C@@H](C(=O)N3CCN(C)CC3)CC(=O)N(C)C2)no1,inactive
10,CN1CCOc2c(C(=O)NCc3cccnc3)cc(-c3ccccc3O)cc21,inactive
11,CC[C@H]1CN(C(C)=O)CC[C@H]1CC(=O)NC(C)C,inactive
12,COc1ccc(CC2(CO)CCN(c3nccc(N)n3)CC2)cc1,inactive
13,O=C(O)CN1CCC[C@]2(C(=O)O)CN(Cc3cccc(O)c3)CC[C@@H]12,3.35 µM (active)
14,Cc1cccc(C(=O)N2CC[C@@H](NC(=O)c3cnccn3)[C@H](O)C2)n1,inactive
15,COc1ccc(CC(=O)N2CC(CO)C3(CCNCC3)C2)cc1 (stereo unspecified),inactive
16,O=C(Nc1ccccc1)O[C@@H]1CO[C@H]2[C@@H]1OC[C@@H]2NS(=O)(=O)c1cccc2cccnc12,inactive
17,Cc1ccc(CN2CC[C@@H]3[C@H]2C(=O)NC[C@H](CCC(=O)N2CC[C@@H](O)C2)N3C)cc1,inactive
18,O=C(Cn1ccn2nc3c(c2c1=O)CCCC3)NCc1ccc2c(c1)OCO2,inactive
19,O=C(O)C[C@@H]1CCN(C(=O)c2ccco2)C[C@@H]1CCN1CCOCC1,inactive
